# Most compounds without a hit are left out; they make up all but 12% or so of the library.
# Pf growth 48h: P. falciparum growth inhibition at 48 hours (one generation). AID 504832. actives 5.9% (n = 310,000). Potency, µM (highest dose often 28.7 µM), inactives show top-dose activity change, negative = inhibition, most hits filed as inhibitors. P. falciparum luciferase growth in erythrocytes, 48 h; also: % is scaled to controls: 0 for no effect and ±100 for the full control effect
#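 Luciferase-expressing P. falciparum in infected erythrocytes (2% hematocrit, 0.1% parasitemia final) in RPMI 1640/0.5% Albumax were exposed to compound for 48 hours at 37 C, 5% CO2; growth read as luminescence.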
# Sm TGR inh: blocks Schistosoma mansoni thioredoxin glutathione reductase. Q962Y6. purified TGR, DTNB reduction, TNB absorbance 405 nm. Potency, µM (highest dose often 114 µM), for the others: at the top dose activity change, negative = inhibition, actives largely listed as inhibitors. actives 3% (n = 360,000). AID 485364; also: % is scaled to controls: 0 for no effect and ±100 for the full control effect; nearly all actives have a fitted effect of over 60% in size
#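 TGR 20 nM + NADPH 100 uM (dispensed conc.), cpd preinc 15 min RT; start with NADPH (500 uM addition) then DTNB (15 mM addition). Kinetic TNB absorbance, 405 nm filter. Four-parameter Hill fit across titration.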
# Pf growth 96h: P. falciparum growth inhibition at 96 hours. P. falciparum luciferase reporter growth, 96 h. Potency, µM (top dose mostly 28.7 µM), for the others: at the top dose activity change, negative = inhibition, hits mostly inhibitors. actives 6.9% (n = 320,000). AID 504834; also: % is scaled to controls: 0 for no effect and ±100 for the full control effect
#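 96 h incubation, 37 C, 5% CO2, of luciferase-reporter P. falciparum-infected RBCs (2% hematocrit, 0.05% parasitemia final) with test compounds; endpoint luminescence.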
# AmpC detergent: inhibitors of E. coli AmpC beta-lactamase with detergent | P00811 | actives 0.041% (n = 370,000) | Potency, µM (series often up to 114 µM), for inactives: at the top dose activity change, negative = inhibition, hits mostly inhibitors | AmpC hydrolysis of nitrocefin, absorbance 480 nm, 0.01% Triton | AID 485294;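 also: 0% = no-compound wells and -100% = no-enzyme wells; nearly all actives have a fitted effect of over 25% in size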
# Target sequence (P00811 whole entry, looked up): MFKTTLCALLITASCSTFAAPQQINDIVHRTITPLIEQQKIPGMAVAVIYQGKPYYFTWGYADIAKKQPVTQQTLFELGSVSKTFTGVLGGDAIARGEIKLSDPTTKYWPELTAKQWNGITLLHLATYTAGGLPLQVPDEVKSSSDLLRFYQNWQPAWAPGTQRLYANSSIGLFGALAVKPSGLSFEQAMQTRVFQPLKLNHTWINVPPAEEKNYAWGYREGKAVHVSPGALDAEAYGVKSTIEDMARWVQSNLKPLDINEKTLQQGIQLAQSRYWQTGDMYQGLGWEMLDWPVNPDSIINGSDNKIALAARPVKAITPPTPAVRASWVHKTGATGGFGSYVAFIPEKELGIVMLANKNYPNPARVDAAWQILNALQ
#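 20 mM phosphate pH 7.0 + 0.01% (detergent screen) or 0.0001% Triton X-100; 5.3 nM AmpC reagent; cpd preinc 15 min RT; nitrocefin (800 uM stock) to start; A480 q20 s × 4 min; Activity was normalised to no-enzyme and no-compound control wells.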
# AmpC no deterg: AmpC beta-lactamase inhibition without detergent; P00811; AmpC nitrocefin hydrolysis, absorbance 480 nm, 0.0001% Triton; actives 0.52% (n = 330,000); Potency, µM (highest dose often 57.1 µM), without a hit: at the top dose activity change, negative = inhibition, most hits filed as inhibitors;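 also: plate controls were no compound for no effect and no enzyme for full effect; nearly all actives have a fitted effect of over 20% in size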
#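 AmpC (5.3 nM in the dispensed reagent) in 20 mM phosphate pH 7.0 with 0.01% (detergent screen) or 0.0001% Triton X-100 was preincubated with compounds for 15 min at room temperature. Nitrocefin was then added from an 800 uM solution, and hydrolysis was followed at 480 nm.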
# SARS PLpro yeast: SARS-CoV PLP inhibition in yeast; S. cerevisiae expressing SARS-CoV PLpro, growth rescue; Potency, µM (highest dose often 32.9 µM), for the others: at the top dose activity, positive = growth rescue, most hits filed as activators; actives 0.19% (n = 330,000); AID 485353; calls by dose curve; also: 0% is about no effect; nearly all actives have a fitted effect of over 55% in size
# Active calls of the source: *; u = inconclusive; x = no result shown; [ ] = remark or other dose. Unless noted, calls follow the shape of the dose curve; as a rule, active = well fitted curve in the direction sought with a large enough effect; inconclusive = small, poorly fitted or top-dose-only effect, or another doubt; inactive = no such curve, though single readings can be large; an effect the other way counts as inactive or inconclusive. Potency is read from the fitted curve at half-maximal effect.
SMILES,Pf growth 48h,Sm TGR inh,Pf growth 96h,AmpC detergent,AmpC no deterg,SARS PLpro yeast
CCCCOc1ccc(C2(C(=O)O)CCCC2)cc1,7.3%,-5.8%,u,6.7%,-22.3%,10.4%
CCN(CC)CC(=O)Nc1cccc(S(=O)(=O)N2CCCC2)c1,102.8%,6.0%,-4.2%,-6.8%,-9.7%,0.3%
CN(C)C(=O)c1cnc(-c2ccccc2)nc1-c1ccccc1,-12.3%,-10.1%,-27.9%,2.8%,38.9%,0.7%
CCCCCC1=CCC/C1=N\NC(=O)c1ccc2c(c1)OCO2,u,-9.1%,u,u,-17.0%[11.4 µM],-1.4%
NC(=O)CNC(=O)[C@@H]1CC2(CC(c3ccc(Cl)cc3)=NO2)CN1C(=O)c1ccc(Br)cc1 (stereo partly drawn),-13.5%,-19.9%,u,-10.3%,135.5%,3.1%
COc1ccc(OC)c(NC2=NC3(CCCC3)N=C(N)N2)c1,-21.5%,5.3%,x,5.6%,-39.9%,4.3%
CCOc1ccc(OCC(=O)c2c(O)c3ccccc3oc2=O)cc1,32.5%,17.8µM*,18.8%,-8.0%,-57.8%,-6.7%
CCOC(=O)Cn1c(S(=O)(=O)Cc2ccc(Cl)cc2)nc(-c2ccccc2)c1-c1ccccc1,u,-12.5%,10.4µM*,u,-14.3%,-0.5%
CC1=CC(C)(C)Nc2ccc(C)cc21,u,-5.4%,u,1.1%,-13.9%,6.0%
CCOC(=O)C1=C(Cc2ccc(OC)cc2)C(=O)c2ccccc2C1=O,4.65µM*,14.1µM*,x,0.0%,-31.1%,-26.7%
CCc1noc(C)c1C(=O)N1CCCC(C(=O)c2cc(F)ccc2OC)C1 (stereo not drawn),7.9%,11.4%,11.7µM*,3.7%,21.2%,0.5%
CSc1cccc(NC(=O)C2CCCN(S(=O)(=O)c3ccc4c(c3)CCCN4C(C)=O)C2)c1 (stereo not drawn),x,-0.7%,x,-4.0%,x,x
COc1ccc(NC(=S)N2CCN(c3ncccn3)CC2)c(OC)c1,7.0%,2.2%,9.5%,9.9%,-1.6%,0.5%
COc1ccc(C(=O)C2CCCN(C(=O)c3ccc4nccnc4c3)C2)c(C)c1 (stereo not drawn),-29.0%,0.2%,24.3%,1.2%,47.5%,-1.1%
Cc1ccccc1Nc1nc(N)nc(COC(=O)/C=C/c2ccco2)n1,0.5%,12.6µM*,11.3%,u,-14.7%[11.4 µM],-0.1%
CCn1cnc2c1c(=O)n(CC(=O)NCc1ccccc1)c(=O)n2Cc1ccccc1,u,0.5%,u,-5.7%,-5.4%,-0.4%
Cc1cc(C)c(S(=O)(=O)NCC23C=CC(O2)C2C(=O)N(c4ccccc4)C(=O)C23)c(C)c1 (stereo not drawn),0.4%,4.47µM*,53.0%,-15.2%,40.0%,-30.3%
O=C1OC(c2ccc(Br)cc2)=N/C1=C\c1ccco1,17.0%,-23.9%,11.6%,-5.7%,-23.7%,2.0%
CCOC(=O)/C=C1\CN(C(C)c2ccccc2)S(=O)(=O)c2ccccc21 (stereo not drawn),-3.2%,28.2µM*,-25.8%,-12.9%,-4.9%,-1.9%
CCOC(=O)c1coc(CNC(=O)c2c(C)oc3c2CCCC3)c1,-10.3%,-17.3%,-8.8%,-14.2%,-9.0%,-0.8%
COc1ccc2c(C)nc(Nc3nc(C)cc(C)n3)nc2c1,13.1µM*,11.2µM*,4.65µM*,-8.3%,-17.5%,10.2%
O=C(NCCCn1ccnc1)c1cc(-c2ccc3c(c2)OCO3)on1,31.6%,-0.7%,u,-4.5%,-15.7%,16.7%
